The values below come from PubChem BioAssay (NCI).

About 83,000 compounds went through this panel and 20% of them were active in at least one assay; those are over-represented in the sample as a whole.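 How to read the values: 0–100, growth inhibition (40 = 60% inhibited); 0, no net growth; -100 to 0, cell death (-40 = 40% of starting cells died; -100 = all dead).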 Values without a mark were called inactive. Active and inactive are the calls of the source. The calls were made as follows: active = growth percent below 10; inactive = the rest.

In the test the test system is 786-0 renal. Briefly: NCI-60 one-dose screen, 48 h (100 = growth as untreated, 0 = no growth, -100 = all killed). Particulars: 10 µM unless noted.
`CC1Cc2c(Cl)ncnc2N(C)c2ccc(F)cc21` (stereo not given): the growth is 79%.

With `N#CC1=C(N)Oc2c(sc3c(Br)cccc23)C1c1ccc(F)cc1` (stereo not given), the growth was 12.2%.

Consider `COc1ccc(/C(C)=C(/c2ccc(OCCCN(C)C)cc2)c2ccc(OC(=O)Cc3ccccc3)cc2)cc1`, for which the growth was 71.6%.

`O=C1Nc2ccccc2[C@]12CC(c1ccccc1)=NN2`: the growth was 50.7%.

Take `CN(CCOc1ccc(C#N)cc1)CCOc1ccc(C#N)cc1`: the growth was 26.3%.

`Cc1ccc(Sc2nnc(/N=C3\C(=O)Nc4ccccc43)s2)cc1`: the growth is 99.5%.

As for `Cn1cc(-c2nonc2-c2c[nH]c3ccc(Br)cc23)c2cc(Br)ccc21`, the growth is 34.3%.

Turning to `Cc1ccc(NC(=S)NNC(=S)NNc2ccccc2)cc1C`, the growth was 114%.

`COc1ccc(-c2csc(N(C(=O)N3CCN(c4cc5c(cc4F)c(=O)c(C(=O)O)cn5C4CC4)CC3)c3ccccc3)n2)cc1`: the growth was 19.6%.

As for `O=[N+]([O-])c1ccc(N/N=C(/C(=N/Nc2ccc([N+](=O)[O-])cc2)c2ccccc2)c2ccccc2)cc1`, the growth was 103%.

`CCCCCCCCn1ccc2cc(NC(=O)CN3CCN(c4nc(C)cc(Cl)n4)CC3)ccc21`: the growth was 97.7%.

As to `COc1ccc(-c2cc(-c3ccc(Cl)cc3)c(C#N)c(=O)n2CCCCC(=O)Nc2ccccc2N)cc1`, the growth is 68.8%.

As to `CCOC(=O)c1c2c(n3ccc(C)cc13)C(=O)c1ccccc1C2=O`, the growth is 97.3%.

As to `COc1ccc(-c2nc3c(c(-c4ccccc4)nn3-c3ccccc3)c(-c3ccc(N4CCN(C)CC4)cc3)c2C#N)cc1`, the growth was 78.9%.

Consider `Cc1ccc(-n2c(=S)[nH]c3sc4c(c3c2=O)CCC(=O)C4)cc1`, for which the growth is 29.5%.

Turning to `COc1cc(-c2cc(-c3ccc(N(C)C)cc3)nc(N3CCC(O)CC3)c2C#N)cc(OC)c1OC`, the growth was -3.55% (active).

With `O=Cc1ccc([N+](=O)[O-])s1`, the growth was 108%.

Consider `CC1=NN(c2nc(SCC(=O)Nc3nc4ccc(C)cc4s3)nc(-c3ccccc3)c2C#N)C(=O)C1`, for which the growth is 100%.

On to `O=C(CSc1nc(-c2ccccc2)[nH]c1S(=O)(=O)c1ccccc1)NC1CC1`, for which the growth is 94.5%.

Turning to `Nc1ncnc2c1N=C(c1ccc3c(c1)OCO3)CC(c1cccc(Nc3ccnc4cc(Cl)ccc34)c1)N2` (stereo not given), the growth is 55.1%.

`O=C(CN1C(=O)CCC1=O)Nc1ncc(Cc2ccc(F)cc2)s1`: the growth was 101%.

On to `Cn1cc(-c2csc(-c3ccc(Cl)cc3)n2)c2cccnc21`, for which the growth was -61.4% [100 µM] (active).

Consider `CN(Cc1ccc(C(F)(F)F)cc1)CC(O)C(=O)Nc1ccc(Cl)cc1` (stereo not given), for which the growth is -48.4% (active).

Consider `CCCCCOc1ccc(C(=O)/C(Br)=C/C(=O)O)cc1`, for which the growth is 98.8%.

Regarding `CCN(CC)CCCN1C(=O)c2c(c(C)c3c(oc4cc(O)ccc43)c2C)C1=O`, the growth was -80.6% (active).

In the case of `CCOP(=O)(OCC)c1nc(-c2ccccc2)oc1NCc1cccnc1`, the growth was 104%.

For `O=C(CCC(=O)N/N=C/c1ccccc1O)N/N=C/c1ccccc1O`, the growth is 69.7%.

As for `S=C(Nc1ccc(-c2nc(N3CCOCC3)c3cccn3n2)cc1)Nc1cccnc1`, the growth is 36.7%.

Turning to `N#Cc1c(N)nnn1Cc1cc(=O)oc2c1ccc1ccccc12`, the growth is 102%.

As for `Fc1ccc2[nH]cc(-c3nonc3-c3c[nH]c4ccc(Br)cc34)c2c1`, the growth is 23.5%.

In the case of `O=Nc1c(-c2c(O)[nH]c3ncccc23)[nH]c2ccccc12`, the growth was 43.3%.

Consider `Fc1cccc(CNc2c3ccccc3nc3ccccc23)c1F`, for which the growth is 65.4%.

For the molecule `CCn1c(=S)sc2c(Nc3ccc(F)cc3)nc(-c3cccnc3)nc21`, the growth is 20.5%.

Take `CC(C)(C)n1cc(-c2ccnc(NCCNS(=O)(=O)c3cccc(F)c3)c2)c(-c2ccccc2)n1`: the growth is 81.2%.

Consider `Cc1cc2c(O)c(-c3cc(Cl)ccc3Cl)c3sc(=O)oc3c2cc1C`, for which the growth is 83.8%.

As to `Fc1ccc(-c2nn(-c3ccccc3)cc2-c2nc3ccccc3o2)cc1`, the growth is 88.3%.

Take `OB(O)c1cccc(-c2nc3ccc4[nH]ncc4c3c3c2CCCC3)c1`: the growth was 41.4%.

Consider `O=C(CSc1nc2ccc([N+](=O)[O-])cc2[nH]1)Nc1ccc(F)cc1`, for which the growth was 62.7%.

Turning to `CNC(=O)c1c(NC(=O)c2ccc(C(F)(F)F)cc2)sc2c1CCC(=O)C2`, the growth was 10.3%.

`N#Cc1cccc(NC(=O)c2oc3ccccc3c2-c2cnn(-c3ccccc3)c2)c1`: the growth was 85.7% [50 µM].
